Unmarked numbers belong to inactive results. No rule for the calls is given here.
What follows are compounds tested against Pantothenate synthetase (Mycobacterium tuberculosis (strain ATCC 25618 / H37Rv)) (UniProt P9WIL5) (assay: Recombinant Mtb pantothenate synthetase (PanC) inhibitors, coupled enzyme, confirmatory (AID 375;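 also: 0% = full reaction with vehicle and 100% = no enzyme background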)). Conditions: coupled enzyme assay; at 10 µM, hits give high values.
Chain of Pantothenate synthetase (Mycobacterium tuberculosis (strain ATCC 25618 / H37Rv)) (P9WIL5 whole entry, looked up): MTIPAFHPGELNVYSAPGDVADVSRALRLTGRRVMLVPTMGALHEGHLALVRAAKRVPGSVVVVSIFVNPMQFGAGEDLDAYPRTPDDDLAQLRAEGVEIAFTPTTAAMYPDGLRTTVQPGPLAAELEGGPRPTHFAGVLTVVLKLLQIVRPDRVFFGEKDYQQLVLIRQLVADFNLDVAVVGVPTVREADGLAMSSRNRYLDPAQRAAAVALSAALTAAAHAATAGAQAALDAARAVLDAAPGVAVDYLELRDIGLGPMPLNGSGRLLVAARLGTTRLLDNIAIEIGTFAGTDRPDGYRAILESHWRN

| Structure (SMILES) | inhibition [%] |
| --- | --- |
| Cc1c(NC(=O)c2nn(C)c(=O)c3ccccc23)c(=O)n(-c2ccccc2)n1C | 0 |
| Cc1ccc(-c2c3c(=O)n(C)c(=O)n(C)c3cn2CCCN2CCOCC2)cc1 | 9 |
| CCN(CC)CCN1C(=O)C(O)=C(C(=O)c2cccs2)C1c1ccccn1 (stereo not given) | 0 |
| CN(C)C(=O)c1ccc(COc2ccccc2Br)o1 | 0 |
| COc1ccc(NC(=O)CS(=O)CC(=O)Nc2cc(Cl)ccc2OC)cc1 (stereo not given) | 3 |
| Cc1cc(NC(=O)Cc2cn3ccsc3n2)n(-c2ccccc2)n1 | 1 |
| c1ccc2nc(-c3nc4ccccc4[nH]3)ccc2c1 | 0 |
| CCOC(=O)c1cc2ccc(OC)c(OC)c2c(=O)s1 | 0 |
| O=C(NCCC1=CCCCC1)C1CCN(S(=O)(=O)c2cccc3nsnc23)CC1 | 10 |
| COc1ccc(OC)c(N2Cc3cc(C)c(C)cc3C2)c1 | 3 |
| O=C(NCCO)c1scc2c1OCCO2 | 4 |
| CCOC(=O)c1ccc(CNC(=O)C(Cc2c[nH]c3ccccc23)NC(C)=O)o1 (stereo not given) | 3 |
| CCN1CCN(C(=O)c2cn(CC)c3ccc(S(=O)(=O)N(C)C)cc3c2=O)CC1 | 0 |
| CCOc1ccc(Cc2nn[nH]n2)cc1 | 1 |
| COc1cccc(Cn2c(Oc3ccccc3)nc3c2c(=O)n(C)c(=O)n3C)c1 | 0 |
| O=C(COC(=O)C1CC(=O)N(c2ccccc2)C1)c1ccccc1 (stereo not given) | 0 |
| COC(=O)c1ccccc1S(=O)(=O)N(CCCO)Cc1cc2c(C)ccc(C)c2[nH]c1=O | 2 |
| CCCS(=O)(=O)N1CCC(C(=O)NCCN2CCCC2)CC1 | 0 |
| CCOC(=O)c1[nH]c(C)c(C(=O)Nc2ccccc2C)c1C | 0 |
| CC(=O)C1=C(O)C(=O)N(Cc2cccnc2)C1c1ccccc1 (stereo not given) | 3 |

| Structure (SMILES) | inhibition [%] |
| --- | --- |
| O=C(Cn1c(-c2cncs2)nc2ccccc21)NC1CCCC1 | 0 |
| Cc1occc1-c1nnc(SCC(=O)c2ccc(F)cc2)n1Cc1ccco1 | 3 |
| Cc1noc(C)c1CSc1nnc2scc(-c3ccc(Cl)cc3)n12 | 0 |
| N#CC1(c2ccccc2)CCC(=NO)CC1 (stereo not given) | 0 |
| CCOC(=O)N1CCN(C(=O)c2ccc3c(SCC(=O)O)c4c(nc3c2)CCCC4)CC1 | 0 |
| COc1ccc(-n2c(COc3cccc(C)c3)nnc2SCC(=O)NCc2ccco2)cc1 | 5 |
| Cc1cccc(N(CC(=O)N2CCCC2)S(=O)(=O)c2ccccc2)c1C | 0 |
| Cc1cc(OCC(=O)NCCO)cc(C)c1Cl | 3 |
| CCN(CCCNC(=O)C1CCN(S(=O)(=O)c2cccc3nonc23)CC1)Cc1ccccc1 | 6 |
| CC1(C)CC(=O)CC(C2(O)C(=O)N(Cc3ccccc3)c3ccccc32)O1 (stereo not given) | 0 |
| CCOC(=O)CNC(=O)CSc1ncnc2c1cnn2Cc1ccccc1 | 0 |
| CCOCCCNC(=O)C1CCN(C(=O)Nc2ccc(Cl)cc2)CC1 | 3 |
| Cc1ccc(C(=O)Nc2ccc3c(c2)OCO3)o1 | 0 |
| CSc1c(CC(=O)NCCO)n(C)c2ccccc12 | 0 |
| O=C(Cn1nc(Cc2ccncc2)c2ccccc2c1=O)N1CCN(C(=O)c2ccco2)CC1 | 0 |
| CN1C2C=C3C(C#N)=C(N)C(C#N)(C#N)[C@@H](c4ccc(Cl)cc4)[C@@H]3C1CC2 (stereo not given in full) | 7 |
| CCN(CC)CCn1c(=N)n(CCO)c2ccccc21 | 0 |
| COc1ccccc1NC(=O)N1c2ccc(F)cc2CCC1C (stereo not given) | 8 |
| CC1(C)CNC(=O)CC(C)(C)N1O | 0 |
| CC(=O)NC(Cc1cc(C)ccc1C)C(=O)N1CCN(C(=O)Nc2ccc(C(C)=O)cc2)CC1 (stereo not given) | 0 |
